This is part of a sample that, as a whole, favours compounds with a hit. Of some 83,000 tested, about 20% had one in any assay.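 Step 1: grow cells in 96-well plates. Step 2: add test compound at a single concentration. Step 3: incubate 48 h. Step 4: record percent growth.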 Unmarked numbers belong to inactive results. Calls of active or inactive are those of the source. The calls were made as follows: active = growth percent below 10; inactive = the rest.

This assay has as its system HL-60(TB) leukemia. In words: NCI-60 one-dose screen, 48 h (100 = growth as untreated, 0 = no growth, -100 = all killed). Particulars: 10 µM unless noted.
Turning to `CCN1C(=O)/C(=c2\sc3n(c2=O)C2C(NN=3)N(CC)C(=O)N2CC)c2ccccc21` (stereo not given), the growth is -29.3% (active).

`COc1cc(-c2nc3ccc(C)cc3[nH]2)ccc1OCc1nnc(-c2ccc(CC(C)C)cc2)o1`: the growth is 110%.

In the case of `COc1cc2nc(N3CCCC3)nc(NCc3ccccc3)c2cc1OC`, the growth is -47.8% (active).

Turning to `O=C1/C(=C/c2ccccc2O)C(=S)SN1Cc1ccco1`, the growth is 92%.

`O=C(Nc1ccc(I)cc1F)c1cc(F)ccc1O`: the growth is -30.7% (active).

For the compound `CC(=O)N(CC(O)CO)c1c(I)c(C(=O)NCCO)c(I)c(C(=O)NCC(O)CO)c1I` (stereo not given), the growth was 92.2%.

For `NCC(=O)CCC(=O)O`, the growth was 132%.

For the compound `O=C1C=CC2(O)OC(c3ccccc3)CC(=O)C2=C1O` (stereo not given), the growth is 50.5%.

Take `O=c1c2cc(F)cc(Cl)c2sc2c(NCCCNCCO)nc3ccccc3c12`: the growth is 77.1%.

In the case of `COc1ccc(/C=C/C(=O)c2ccc(NC(=O)CSc3nc4c([nH]3)c(=O)n(C)c(=O)n4C)cc2)cc1OC`, the growth was 99.5%.

On to `C=CCn1c2ccccc2c2c3c(c4c5ccccc5n(CC=C)c4c21)C(=O)N(O)C3=O`, for which the growth was -39.5% (active).

For `Clc1ccc(-c2c3ccc(=[N+]4CCCCC4)cc-3oc3cc(N4CCCCC4)ccc23)cc1`, the growth was -42.3% (active).

Consider `COc1ccc(C2C3=C(COC3=O)N(CCO)c3cc4c(cc32)OCCO4)cc1OC` (stereo not given), for which the growth was 6.34% (active).

For the compound `CC(=O)OC1CC2CCC1(C)C2(C)C` (stereo not given), the growth was 103%.

As for `CCOC(=O)c1coc(C(=O)OCC)c1C(=O)OCC`, the growth is 105%.

In the case of `COc1ccc(/C=c2/c(=O)[nH]c3nc4sc(C)c(C)c4c(=O)n23)cc1`, the growth is 71.8%.

`COc1cc(OC)cc(-c2ccc(-c3ccc(C(=N)N)cc3)s2)c1`: the growth was -57.8% (active).

Turning to `COc1ccc(/C=C2\Cc3c(Br)cccc3C2=O)c(OC)c1`, the growth is 89.2%.

As to `COc1ccc2c(c1)nc(N)c1c3cccnc3cn21`, the growth is 14.9%.

As for `COc1cc(C2CC(c3ccc(N(C)C)cc3)=NN2C(C)=O)cc(OC)c1OC` (stereo not given), the growth was -3.98% (active).

`c1ccc2cc(C[n+]3ccn(CCCCCCn4cc[n+](Cc5ccc6ccccc6c5)c4)c3)ccc2c1`: the growth is 87.9%.

As for `Fc1ccc(Nc2nc(Nc3ccc(-c4nc5ccccc5[nH]4)cc3)nc(N3CCCC3)n2)cc1`, the growth was 5.97% (active).

On to `CCOC1Oc2ccccc2C(=O)/C1=N/c1nccs1` (stereo not given), for which the growth is 106%.

Turning to `Cc1ccc(-c2cc3c(SCC(=O)Nc4cc(C(F)(F)F)ccc4Cl)nccn3n2)cc1`, the growth is 12.6%.

As for `COC(=O)C1=C(C(=O)ON)[C@@H]2C=C[C@@]1([C@@H](Cc1ccccc1)Nc1ccccc1)O2`, the growth is -3.29% (active).

As for `N#Cc1c(-c2cccc([N+](=O)[O-])c2)cc(-c2ccc(Nc3nc(Nc4ccc(F)cc4)nc(Nc4ccc(F)cc4)n3)cc2)nc1N`, the growth is 28.1%.

On to `Fc1ccc(Nc2nnc(-c3ccc(Cl)cc3)o2)cc1`, for which the growth is 91.4%.

Turning to `C=C(CNCCc1ccc(O)cc1)[C@@H]1CC[C@]2(COC3CCCCO3)CC[C@]3(C)[C@H](CC[C@@H]4[C@@]5(C)CCC(N)C(C)(C)[C@@H]5CC[C@]43C)[C@@H]12` (stereo not given in full), the growth was -75.6% (active).

For the compound `COc1ccc(NC(=O)/C=C(C)/C=C/C=C(C)/C=C/C2=C(C)CCCC2(C)C)cc1`, the growth was 5.62% (active).

On to `COc1ccccc1OCC(=O)Nc1sc2c(c1C(N)=O)CCC2`, for which the growth was 50.1%.

In the case of `O=C(CSc1nc2ccccc2[nH]1)Nc1cccc(Cl)c1`, the growth is 102%.

Take `COc1cccc(-c2nn(-c3ccccc3)cc2-c2ccnc(NCCCO)c2)c1`: the growth is -7.94% (active).

Regarding `CC(C)(C)c1cc(/C=N/NC(=O)c2ccccc2NC(=O)c2cccs2)c(O)c(C(C)(C)C)c1`, the growth is 14.1%.

Take `O=C1N=c2cc3c(cc2=C/C1=C/c1sc(=S)n(CCc2ccc(O)cc2)c1O)OCCO3`: the growth is 48.1%.

In the case of `COc1ccc2c(c1)c(-c1nc(-c3c[nH]c4ncccc34)cs1)cn2CCNC(=O)OC(C)(C)C`, the growth is 69.2%.

With `CN(C)CCn1c(=O)c2ccccc2n2nc3ccccc3c12`, the growth is 70.3%.

As to `O=C(Cc1ccc([N+](=O)[O-])cc1)Oc1ccccc1`, the growth was 105%.

As for `O=C(NCc1ccccc1)C(Cl)Cl`, the growth is 95.9%.

For the compound `COc1ccc2nc3cc(Cl)ccc3c(Nc3cc(C(C)C)c(O)cc3C)c2c1`, the growth was 7.64% (active).

As for `COC(=O)[C@H](C)NC(=O)[C@@H]1CCCN1C(=O)CNC(=O)[C@H](C)N`, the growth is 104%.

Source of the values: PubChem BioAssay (NCI).
